Compound activity: PubChem, National Center for Advancing Translational Sciences (NCATS)
Hits are enriched below; roughly 1.7% of the tested compounds scored in any of these assays.
PTHR1 agonist – qHTS for PTHR1 Agonists: Primary Screen. AID 743266, 2014. HEK293 GP2 PTHR1 cells, GloSensor cAMP luminescence, 1 h. Potency, µM (titrated, usually from 115 µM), most hits filed as activators. Parathyroid hormone/parathyroid hormone-related peptide receptor (Homo sapiens), Q03431. 410,000 compounds, 0.075% hits; note: nearly all actives have a fitted effect of over 55% in size
Target sequence (Q03431 whole entry, looked up): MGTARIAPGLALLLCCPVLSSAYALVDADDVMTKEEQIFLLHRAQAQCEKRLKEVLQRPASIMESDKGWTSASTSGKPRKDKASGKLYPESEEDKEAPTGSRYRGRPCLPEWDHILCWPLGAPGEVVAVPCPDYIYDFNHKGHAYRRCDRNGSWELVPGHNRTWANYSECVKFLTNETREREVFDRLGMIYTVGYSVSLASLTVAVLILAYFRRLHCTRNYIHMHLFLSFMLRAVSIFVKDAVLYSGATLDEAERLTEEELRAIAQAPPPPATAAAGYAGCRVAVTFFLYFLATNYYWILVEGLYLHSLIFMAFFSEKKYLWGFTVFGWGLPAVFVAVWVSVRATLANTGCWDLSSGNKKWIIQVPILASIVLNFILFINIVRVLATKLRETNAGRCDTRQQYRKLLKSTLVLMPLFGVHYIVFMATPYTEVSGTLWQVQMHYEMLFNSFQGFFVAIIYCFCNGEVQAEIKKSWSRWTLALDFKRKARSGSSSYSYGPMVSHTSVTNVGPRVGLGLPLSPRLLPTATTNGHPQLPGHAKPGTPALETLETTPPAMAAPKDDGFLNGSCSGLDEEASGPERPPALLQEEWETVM
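HEK-293-derived GP2 cells expressing PTHR1 and a GloSensor cAMP reporter, 3,000/well, plated overnight, given luciferin plus IBMX (each 0.5 mM as added) for 1 h at 37 °C, then compound for 1 h at 37 °C. Luminescence was read after 15 min at room temperature.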
GLP-1R agonist – qHTS of GLP-1 Receptor Agonists | Glucagon-like peptide 1 receptor (Homo sapiens), P43220 | HEK293 GLP-1R CRE-luciferase, luminescence, 4-6 h; cells express a hypersensitive GLP-1R form | Potency, µM (titrated, usually from 45.6 µM), actives largely listed as activators | 380,000 compounds, 0.007% hits
HEK293 tox – qHTS of GLP-1 Receptor Inverse Agonists: Cytotox Screen; HEK293 cAMP-luciferase reporter cells, luminescence, 24 h; Potency, µM (highest dose often 38.3 µM), most hits filed as inhibitors; 410,000 compounds, 0.13% hits; AID 624418, 2012;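 note: loss of luciferase light is scored as toxicity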
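To flag toxic compounds, the library was rerun on cells for 24 hr at 37 deg C and 5% CO2. Viability-linked luminescence was captured 12 min after adding luciferase detection reagent.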
RGS4 inh – Inhibitors of Regulator of G Protein Signaling (RGS) 4: qHTS; Regulator of G-protein signaling 4 (Homo sapiens), P49798; Transcreener GDP fluorescence polarization, RGS4-accelerated GTP hydrolysis; Potency, µM (highest dose often 114 µM), most hits filed as inhibitors; 390,000 compounds, 0.039% hits; note: nearly all actives have a fitted effect of over 75% in size
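MLSMR compounds (23 nl, pin-transferred) preincubated 10 min at room temperature with a 500nM (2x) first reagent, then RGS4 at 900nM (2x) plus Transcreener GDP mix added; fluorescence polarization (620/688 nm) read before and after 90 min at 30 °C.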
GLP-1R inv ag – qHTS of GLP-1 Receptor Inverse Agonists (Inhibition Mode); HEK293 GLP-1R CRE-luciferase, luminescence, 24 h; GLP-1R form is constitutively active; Potency, µM (doses to about 38.3 µM), most hits filed as inhibitors; 410,000 compounds, 1.6% hits; AID 624417, 2012; note: nearly all actives have a fitted effect of over 55% in size
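Stable HEK293 clone (constitutively active GLP-1R + cAMP-response luciferase); 200 cells/uL plated, 12 h pre-culture, compound 24 hr, 37 deg C/5% CO2; detection reagent 12 min RT; luminescence.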
Numbers stand for hits; [ ] = another dose, or the depositor's remark. Calls come from the whole dose curve; as a rule, active = well fitted curve in the direction sought with a large enough effect; inconclusive = small, poorly fitted or top-dose-only effect, or another doubt; inactive = no such curve, though single readings can be large; an effect the other way counts as inactive or inconclusive.

Results for Cc1ccc(CCNC(=O)CC(C)CC2=NS(=O)(=O)c3ccccc3N2)cc1 (stereo not given) ?
PTHR1 agonist: inactive; GLP-1R agonist: inactive; HEK293 tox: inactive; RGS4 inh: inactive[11.4 µM]; GLP-1R inv ag: inconclusive

Results for CCN(CC)S(=O)(=O)c1ccc2c(c1)nc(CCC(=O)Nc1cccc(C(F)(F)F)c1)n2CC ?
PTHR1 agonist: inactive; GLP-1R agonist: inactive; HEK293 tox: inactive; RGS4 inh: inactive; GLP-1R inv ag: 10µM

How did COc1ccc(S(=O)(=O)N2CC3CCCN3c3cc(C(F)(F)F)ccc32)cc1 (stereo not given) do in these assays?
PTHR1 agonist: inactive; GLP-1R agonist: inactive; HEK293 tox: inactive; RGS4 inh: inactive; GLP-1R inv ag: 10µM

What do the screens show for `CC(=O)N1CCN(C(=O)c2cc3ccccc3o2)CC1`?
PTHR1 agonist: inactive; GLP-1R agonist: inactive; HEK293 tox: inactive; RGS4 inh: inactive; GLP-1R inv ag: inactive

How did COc1ccccc1NC(=O)Nc1nc(CC(=O)Nc2ccc(OC)c(OC)c2)cs1 do in these assays?
PTHR1 agonist: inactive; GLP-1R agonist: inactive; HEK293 tox: inactive; RGS4 inh: inactive; GLP-1R inv ag: inactive

What do the screens show for `CCN(CC)c1ncnc2c1ncn2[C@@H]1O[C@H](COP(=O)(O)OP(=O)(O)C(Br)(Br)P(=O)(O)O)[C@@H](O)[C@H]1O`?
RGS4 inh: inactive

Results for COc1ccc(CCNC(=O)c2cc(Nc3cc(C)cc(C)c3)nc3ccccc23)cc1OC ?
PTHR1 agonist: inactive; GLP-1R agonist: inactive; HEK293 tox: inactive; RGS4 inh: inactive; GLP-1R inv ag: 4.5µM

How did CCOC(=O)C(Sc1cc(-c2ccccc2)nc2ncnn12)C(C)=O (stereo not given) do in these assays?
PTHR1 agonist: inactive; GLP-1R agonist: inactive; HEK293 tox: 3.5µM; RGS4 inh: inactive; GLP-1R inv ag: inconclusive

What do the screens show for `O=C(c1ccccc1)C(CN1CCCCC1)c1ccccc1` (stereo not given)?
PTHR1 agonist: inactive; GLP-1R agonist: inactive; HEK293 tox: inconclusive; RGS4 inh: inconclusive; GLP-1R inv ag: 2.82µM

Results for Cc1ccc(C(=O)NCCCn2ccnc2)cc1[N+](=O)[O-] ?
PTHR1 agonist: inactive; GLP-1R agonist: inactive; HEK293 tox: inactive; RGS4 inh: inactive; GLP-1R inv ag: inactive

What do the screens show for `O=C(Nc1nnc([C@H]2C[C@H](O)[C@@H](CO)O2)s1)NC(c1ccccc1)c1ccccc1`?
PTHR1 agonist: inactive; GLP-1R agonist: inactive; HEK293 tox: inactive; GLP-1R inv ag: inactive

How did CCNC(=O)C1Cc2ccccc2CN1S(=O)(=O)c1ccc(F)cc1 (stereo not given) do in these assays?
PTHR1 agonist: inactive; GLP-1R agonist: inactive; HEK293 tox: inactive; RGS4 inh: inactive; GLP-1R inv ag: inactive

What do the screens show for `Cc1ccc(NC(=O)C(Cc2ccccc2)n2cccc2)cc1` (stereo not given)?
PTHR1 agonist: inactive; GLP-1R agonist: inactive; HEK293 tox: inactive; RGS4 inh: inactive; GLP-1R inv ag: inconclusive

What do the screens show for `O=C(CSC1=Nc2ccccc2N=C(c2ccc(F)cc2)C1)NCc1ccccc1Cl`?
PTHR1 agonist: inactive; GLP-1R agonist: inactive; HEK293 tox: inactive; RGS4 inh: inactive; GLP-1R inv ag: inactive

Results for CC1=Nc2cc(C(=O)NCCCN3CCOCC3)ccc2Sc2c(C)ccc(C)c21 ?
PTHR1 agonist: inactive; GLP-1R agonist: inactive; HEK293 tox: inactive; RGS4 inh: inactive; GLP-1R inv ag: 8.9µM

What do the screens show for `O=C(CSc1n[nH]c(-c2ccccn2)n1)Nc1ccccc1`?
PTHR1 agonist: inactive; GLP-1R agonist: inactive; HEK293 tox: inactive; RGS4 inh: inactive; GLP-1R inv ag: inactive

What do the screens show for `CCOC(=O)C1(CCCc2ccccc2)CCN(Cc2nccn2CC)CC1`?
PTHR1 agonist: inactive; GLP-1R agonist: inactive; HEK293 tox: 13µM; RGS4 inh: inactive; GLP-1R inv ag: 10µM
